Measured values reported in PubChem BioAssay AID1347423 (Functional Genomics Laboratory (NCATS/FGL), 2020).
Screen size: about 52,000 sequences; about 210 (0.4%) were called active. The sample as a whole holds a higher share of actives than the screen did. Values without a mark were called inactive.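 Rule for the calls: active = gene whose silencing raises cell survival under the drug, median off-target-corrected z-score across its silencing RNAs 2 or more; inactive = the rest.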

Experiment: Resistance to Poly (ADP-Ribose) Polymerase inhibitor: Gene Identification via Genome-wide siRNA Screen
Conditions: mouse BRCA2 R2336H ES cells, olaparib, CellTiter-Glo viability; hits give high values
Text: The role of Poly (ADP-Ribose) Polymerase (PARP) proteins in DNA repair has been elegantly utilized for the synthetic lethality-based treatment of BRCA-deficient tumors by PARP inhibitors. PARP inhibitors are now being used for treatment of BRCA-deficient breast and ovarian cancers. […] While several mechanisms of drug resistance have been identified, majority of these tumors develop drug resistance due to unknown causes. To identified novel regulators of chemo-resistance in BRCA2-mutated cells, we performed a genome wide siRNA library screen. We have found ES cells expressing a hypomorphic allele of BRCA2 to be hypersensitive to PAPP inhibitors (such as olaparib). We used ES cells expressing a mutant allele of BRCA2 that has a single amino acid substitution at position 2336 (arginine to histidine, R2336H). The screen was conducted using an Ambion (Thermo) Silencer Mouse Genome siRNA collection. The library targets 17,575 mouse genes with 3 siRNAs per gene. TET2 (E130014J05Rik) was identified as a top candidate.
Transfections were performed in 384 well plates (Corning 3707). Plates were coated with 0.1% gelatin in H2O overnight at ambient temperature. Gelatin solution was aspirated (BioTek EL406) and siRNAs were printed using a Bravo VPrep liquid handler integrated within a BioCel automation platform (Agilent). Cell viability was measured using CellTiter Glo (Promega). For transfections, […] of serum free media containing Lipofectamine RNAiMax […] was added to wells containing siRNA (0.8pmol). Lipid and siRNA were allowed to complex for 45 min at ambient temperature before addition of 1000 cells in DMEM, 30% FBS to yield final transfection mixtures containing 20 nM siRNA in DMEM, 15% FBS. PARPi (olaparib, AZD2281) was added 48 h post-transfection (500 nM) and viability (CellTiter Glo, Promega) was assayed 72 h later on a PerkinElmer Envision 2104 Multilabel plate reader. Ambion Silencer Select Negative Control #2 was incorporated on all screening plates (16 wells) and the median negative control value on each plate was used for normalization. An siRNA targeting Trp53 was used as a positive control. This control yielded a median protective effect of ~1.9 fold versus negative control throughout the screen. The median absolute deviation (MAD) based z-score was calculated for each siRNA. Genes were then ranked by taking the median value for all siRNAs tested against a given gene. Scores were also adjusted for seed-based off-target effects to help deprioritize likely false positives.
In the case of “GGUCUUUUGGAAUCUCUGGTT against Crip3”, the z-score is reported as 1.26 (active).
Sequence GGCAUUCUUAUAAAGAAACTT against Ube2q has a z-score of 3.88.
With GGAAGAUGUCCAAACCCGCTT against Tm4sf7 the z-score was 0.167.
CCACUUUUAAAGGAAUGUGTT against Ncoa1 showed a z-score of -0.0128.
For GCAGCUCCAAAUCCUGUUCTT against Asb16, the z-score was -1.78 (active).
For “GGAAUCCAUGCAGAAAUAATT against Pcdhga6”, the z-score was 1.54.
With “CGAGGGAUAAGAGUCUACGTT against D4Bwg1540e” the z-score was -0.0629.
Sequence GGAAAUUCAGCAUGGAGCCTT against Vgll4 has a z-score of -0.472.
In the case of GGAGUUUGCCACAAUUGUUTT against 2810408E11Rik, the z-score is reported as -1.26.
Work on GGUACUGGAGAAAGUCAAGTT against Pik4cb yielded a z-score of 0.097.
GCAAGUGGUAAUGGUGACCTT against Tex15 showed a z-score of -0.249.
Work on CCCUAAGUUCUCGUUUCUGTT against Cherp yielded a z-score of 1.57.
In the case of GCAAGUCCUACAAUACAACTT against Tk1, the z-score is reported as -0.837.
In the case of “CCAUCUGAUUUCUUUCCAGTT against MGC78233”, the z-score is reported as -0.642.
Work on GGAAGAAAGCCAUUUGCUUTT against 4632412I24Rik yielded a z-score of 0.766.
In the case of GGAACCAAUAAAUCUGUGCTT against Rfxank, the z-score is reported as 0.27.
With “GGAUUGUGCUGUGAAACAUTT against Pilrb” the z-score was -1.98.
Sequence CGGCAGGAUGAAUGAGAUCTT against Bccip has a z-score of 0.692.
GGACUAUCAGGACCUUUUUTT against Dnajb3 gave a z-score of -1.77.
In the case of GGCUCAUCAAAGGAAGAAATT against Araf1, the z-score is reported as 1.44 (active).
With GCCCGCUCUCGGAUUUUGATT against Htr1b the z-score was 2.87 (active).
In the case of GGGAAAAAUAUCAGUUAUGTT against Khdrbs1, the z-score is reported as 1.08 (active).
With GGCCCUUCCCAAAGUAUUATT against Mup3 the z-score was 0.32.
With GGUCUCCACCUCCAUAUCCTT against Slc15a3 the z-score was 0.715.
With GGAGAUAAAAGUUUCAUCUTT against Jmjd2b the z-score was 0.46.
With GGAUAAAUGGUUCUAGAAATT against 3110006P09Rik the z-score was -0.433 (active).
In the case of GGGAGAAGAAGAUACACCATT against Usp47, the z-score is reported as 2.16 (active).
In the case of “GGAUGUCAGCUGGUGGUUATT against Tmprss6”, the z-score is reported as -0.447.
With GGCAUUCAAAAGGUAAAAUTT against Grid2 the z-score was 2.35 (active).
For GCGCAUAUUUUAUCAACUCTT against Plcb3, the z-score was 1.31 (active).
In the case of CGAAGGACAAAAUAUCAGCTT against 4930517G15Rik, the z-score is reported as -0.16.
For GGAUUUGGCCAACUCACCCTT against Acpp, the z-score was 0.16 (active).
For GGAAGUCAGACAGAUUUAATT against Prss33, the z-score was 3.17 (active).
Sequence GAGAAUCCAGAACUCCAAUTT against Olfr952 has a z-score of -0.963.
For GCCUUAAGUGGAUUUAGGATT against Hist1h2ae, the z-score was 1.22.
Sequence GCUGACCCAGCUAUGUACUTT against 4930519N13Rik has a z-score of -0.26.
Sequence “CCUGCACAGGAUAAUUAUGTT against Zfp426” has a z-score of 1.21.
For “CGUGUAAAAGCCGGAUUGATT against 1500015L24Rik”, the z-score was 0.909.
Work on CCCGCUCAAGAUCCUGUUUTT against 2310011J03Rik yielded a z-score of -1.85.
For GCCAGCAACAGGAUGAUAUTT against Prkwnk1, the z-score was -1.02.
Work on GGUAGCUAUCAAGGUCAUCTT against Hunk yielded a z-score of -0.704.
For GGGCUGAUGUGGGCUAAAUTT against 1110001E17Rik, the z-score was 4.07 (active).
“GCAGUCUGGUUCUCUCAAATT against Cryl1” showed a z-score of 2.21.
Work on CGUUUUCCACAAAGCAAAATT against Olfr1465 yielded a z-score of 0.0226.
GGAGACAGAAUGCACAUUUTT against Tff3 gave a z-score of -1.75.
GCGUAUCCCAGAUAUCCGATT against BC064033 showed a z-score of 0.0741.
In the case of GGUGCUAGUGUAUGAAUUATT against 9830109N13Rik, the z-score is reported as 2.24.
GGCCUUGGGAAGGAAAGAGTT against Mospd1 gave a z-score of -1.74.
GCUGCAUCCGUAGAUGUUGTT against Fthfd gave a z-score of -0.992.
GGAUUACGGUCACUGCCAUTT against Gabrr2 gave a z-score of 1.39.
GGCACUCAGUAACUGCAUGTT against Gababrbp showed a z-score of -0.611.
Sequence CCAUAGCACUAAAUCAGAUTT against 4933421G18Rik has a z-score of 0.387.
With CCUAUGUCAUCAUUGGAGUTT against 2310005G13Rik the z-score was 0.537.
With GGGAAAAUGCUUUGUUGGATT against Rqcd1 the z-score was 1.97 (active).
With GGUGAUCUUCAAAUUGGAGTT against Zfp90 the z-score was -0.401.
For GGAACGAUCGAAACAAGAATT against Rarg, the z-score was 3.59 (active).
CCACUUUCGCUUUACCAAUTT against C330011M18Rik showed a z-score of 0.267.
In the case of “CGAUGAUUCCAAGUUUGGCTT against Pinx1”, the z-score is reported as -0.772.
GAUUACAGACAGUGGAAAATT against Ndufb3 gave a z-score of 0.951.
In the case of CCUUCUGGUGCUUUUAGAGTT against Tlm, the z-score is reported as 0.431.
CCGGCAACAUGCGUGAAUUTT against Trpv4 showed a z-score of -0.769.
Work on GCAGAUCUCUUACGUCAUCTT against Adam9 yielded a z-score of 0.749.
Sequence GGAGAACGAAAGGAUGAAATT against Rpusd4 has a z-score of -1.09.
With GGAGAAGAUCGGAUGGCGATT against Itgb5 the z-score was -0.391.
Sequence GCCCAAACUCAAGCAAGUCTT against Trpm3 has a z-score of -2.79.
For GGUAUCAAGUGCAGAAUGUTT against Slc37a1, the z-score was 1.99 (active).
Sequence GCCUAAAAAAUCUCUGUGATT against Zswim3 has a z-score of -1.39.
GGAUUCACGUAAGAUUGACTT against Prlpb showed a z-score of 1.33.
Sequence GCCUUUAUAGUCUUAAGCATT against 2810475A17Rik has a z-score of -1.55.
In the case of GGGCACAACUUCAACAGCUTT against Cklfsf8, the z-score is reported as 1.53.
“GGCUGUGGACUUUUGUAAUTT against 3110002H16Rik” showed a z-score of 0.704.
For GCUCCUAGGAACUUGGUUATT against Pacsin2, the z-score was 2.36 (active).
In the case of “GACUCCCACUUACACUCUCTT against Olfr1312”, the z-score is reported as -1.08.
With CCUAUUUUUUCUCCACUGATT against Sntg1 the z-score was -0.718.
Sequence GGAAGGAAGAGAAAAACAATT against D11Ertd730e has a z-score of -1.34.
GGACAAGAACUACAUUGAGTT against Eefsec showed a z-score of 2.12.
With CCUGAGAACAUUUUAAUCATT against Tas2r116 the z-score was -0.685.
“GGAUUAAUUAAUACUUGGCTT against 3010033P07Rik” showed a z-score of 0.03.
For GCGGGCAAUGCCUUAAAAGTT against D16Ertd607e, the z-score was 0.194.
GCUCUUCUCGCAUUCCUAUTT against Gpc2 showed a z-score of -0.68.
Work on GGAAAAUUGAGAUUUCUGCTT against 1110003E01Rik yielded a z-score of 1.52.
“GGGUUUCUGUUAAUCCACATT against Hist1h3g” gave a z-score of -1.25.
In the case of CGAAGCUGCAAAGGAGAAGTT against Igf1, the z-score is reported as -0.732.
CCGACAAAUAAAGGCUUUATT against Ddx52 showed a z-score of -0.0103.
In the case of GCAAGGUGCACCUAAAGCATT against Egr4, the z-score is reported as -2.04.
GGCAUAACUGAUCAUACGCTT against Foxp3 showed a z-score of 1.06.
GGUUCUUUAAUAGAACAUGTT against Tyrp1 showed a z-score of -0.207.
In the case of GCGACUACUUAGACACUUUTT against 4732481H14Rik, the z-score is reported as -1.94.
With GGAAGCAGAAUUGUAAAGATT against Bid3 the z-score was 2.41 (active).
For CGUAGCAAUCUUGGUUGCUTT against Hoxa3, the z-score was 0.734.
For GCACAAGAGGUAUCCUUGCTT against A630038D02, the z-score was -0.381.
Sequence GGAUAAUGGUAUCUACUUCTT against Cd79b has a z-score of -0.408.
GGAUCUCUGUUUCUCAAAATT against Slc19a3 showed a z-score of 0.771.
In the case of “GGACAAACAUUGGAUUGAUTT against 0610009C03Rik”, the z-score is reported as 0.453.
GCUGUUGCUGGCUAUUCUGTT against 5730409G15Rik showed a z-score of 0.298.
In the case of GGGAGCUCUAAAAAAAGUGTT against Olfr390, the z-score is reported as 0.0742.
GCUACUCAUGCUAGAUGACTT against Gba showed a z-score of 1.64.
In the case of GCCAGUGAGGCUACUUUCATT against Myo18a, the z-score is reported as -0.423.
With GCUCUCAUUAGCAUUAUCGTT against Gria1 the z-score was -0.366 (active).
In the case of GCUUUUGAUCCACAGAUUUTT against Prss33, the z-score is reported as 2.34 (active).
GACAUUUGUAUGCAGUCAUTT against V1ri9 showed a z-score of 0.237.
CCCUUCACAACUUCUUAAUTT against Olfr872 gave a z-score of 0.609.
Work on “GCAAGUAUUAAGUAUGACGTT against Vps13c” yielded a z-score of 0.194.
With GGAGAUGGCUUCUCUCUCGTT against Rarg the z-score was 1.37 (active).
With “GUAUCAUACAAUGAUGUCCTT against Olfr176” the z-score was 0.628.
In the case of GGAUAUUCUUCCAGUCUUUTT against MGC118154, the z-score is reported as -1.48.
